Compounds without any hit were thinned out: in the full panel of roughly 83,000, 20% have a hit.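 Note: values are percent growth. 100 is the growth of untreated cells, values between 100 and 0 indicate rising inhibition; between -100 and 0 indicates cell death.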 Values without a mark were called inactive. Calls of active or inactive are those of the source. The calls were made as follows: active = growth percent below 10; inactive = the rest.

Among the test systems are HCT-15 colon; HT29 colon; SNB-75 CNS; SNB-19 CNS; U251 CNS; PC-3 prostate; SK-MEL-5 melanoma; UACC-62 melanoma; LOX IMVI melanoma; SK-MEL-28 melanoma.
Holding throughout (experiment): NCI-60 one-dose screen, 48 h (100 = growth as untreated, 0 = no growth, -100 = all killed)
Holding throughout (details): 10 µM unless noted

Regarding `COc1cc(Cn2c(SCC(=O)Nc3ccc(Cl)cc3)nc3ccccc3c2=O)cc(OC)c1OC`, the growth with HCT-15 colon was 72.8%; with HT29 colon, 87.4%; in the assay on SNB-75 CNS, 27.1%; with SNB-19 CNS, 63.9%; in the assay with U251 CNS it was 75.4%; with PC-3 prostate, 65.9%. The growth in the assay on SK-MEL-5 melanoma is 49.8%; in the assay on UACC-62 melanoma it was 63.3%; in the assay on LOX IMVI melanoma it was 56.1%; in the assay on SK-MEL-28 melanoma, 83.7%.

Regarding `COc1ccc(NC(=O)CSc2nc3ccccc3c(=O)n2-c2ccccc2C(F)(F)F)c(OC)c1OC`, the growth with HCT-15 colon is 105%; in the assay on HT29 colon, 104%; in the assay on SNB-75 CNS it was 83.9%; in the assay on SNB-19 CNS it was 88.8%; with U251 CNS, 95.7%; in the assay on PC-3 prostate, 100%. Also, the growth was 98.2% in the assay on SK-MEL-5 melanoma, 87.5% with UACC-62 melanoma, 98.9% in the assay with LOX IMVI melanoma and 106% in the assay with SK-MEL-28 melanoma.

Consider `COc1cc(NCCCN=C(N)NC(N)=NC(C)C)c2ncccc2c1`, for which the growth in the assay on HCT-15 colon was 89.8%; with HT29 colon, 58.9%; in the assay on SNB-75 CNS, 75.3%; in the assay on SNB-19 CNS it was 77.7%; in the assay on U251 CNS it was 70.8%; with PC-3 prostate, 45%. Moreover, the growth is 27% in the assay with SK-MEL-5 melanoma, 90.1% in the assay on UACC-62 melanoma, 80.8% in the assay with LOX IMVI melanoma and 84.4% in the assay on SK-MEL-28 melanoma.

Take `CC(=O)Nc1nc(C(=O)N2N=C(C)/C(=C/c3cccs3)C2=O)cs1`: the growth in the assay on HCT-15 colon was 93.1%; in the assay with HT29 colon, 96.5%; in the assay with SNB-75 CNS, 92%; in the assay on SNB-19 CNS, 102%; in the assay with U251 CNS it was 99.4%; in the assay with PC-3 prostate, 102%. Besides, the growth in the assay with SK-MEL-5 melanoma was 109%; with UACC-62 melanoma, 113%; in the assay on LOX IMVI melanoma it was 98%; in the assay with SK-MEL-28 melanoma, 111%.

On to `O=C(O)c1ccc(-n2c(=O)c3ccccc3c3ccccc3c2=O)cc1`, for which the growth was 104% with HCT-15 colon; 98.5% in the assay on HT29 colon; 92.9% in the assay on SNB-75 CNS; 104% with SNB-19 CNS; 102% with U251 CNS; 98.9% with PC-3 prostate. Also, the growth in the assay with SK-MEL-5 melanoma is 104%; in the assay with UACC-62 melanoma it was 105%; in the assay on LOX IMVI melanoma, 103%; in the assay with SK-MEL-28 melanoma, 113%.

Regarding `Cc1ccccc1C(=O)c1ccccc1C(=O)O`, the growth is 107% with HCT-15 colon; 111% in the assay on HT29 colon; 84.8% in the assay on SNB-75 CNS; 111% in the assay with SNB-19 CNS; 104% with U251 CNS; 96.8% in the assay on PC-3 prostate. The growth in the assay on SK-MEL-5 melanoma is 104%; in the assay with UACC-62 melanoma it was 104%; in the assay with LOX IMVI melanoma it was 95.9%; in the assay with SK-MEL-28 melanoma it was 109%.

Take `Cc1ccc(S(=O)(=O)OCC(=O)Nc2ccc(C(=O)O)c(O)c2)cc1`: the growth was 109% in the assay on HCT-15 colon; 98.6% in the assay on HT29 colon; 98.8% in the assay with SNB-75 CNS; 108% with SNB-19 CNS; 96.7% in the assay on U251 CNS; 91.3% in the assay on PC-3 prostate. Also, the growth in the assay on SK-MEL-5 melanoma is 96.3%; with UACC-62 melanoma it was 99.9%; with LOX IMVI melanoma, 78.5%; in the assay with SK-MEL-28 melanoma it was 98.6%.

In the case of `COC(=O)c1cc(-c2cccs2)c(C#N)c(N)c1C#N`, the growth is 101% in the assay on HCT-15 colon; 106% in the assay with HT29 colon; 83.4% in the assay with SNB-75 CNS; 97.1% in the assay on SNB-19 CNS; 95.5% in the assay on U251 CNS; 95.5% in the assay with PC-3 prostate. Moreover, the growth with SK-MEL-5 melanoma is 102%; with UACC-62 melanoma it was 99.3%; in the assay on LOX IMVI melanoma, 99%; in the assay on SK-MEL-28 melanoma it was 114%.

Turning to `CCOC(=O)C(Cc1ccccc1)n1c(O)c(C=Nc2ccc(C(=O)OCCN(CC)CC)cc2)sc1=O` (stereo not given), the growth with HCT-15 colon is 89.4%; with HT29 colon, 62.4%; in the assay on SNB-75 CNS it was 99.7%; with SNB-19 CNS, 95.3%; with U251 CNS, 96.3%; with PC-3 prostate, 72.8%. The growth with SK-MEL-5 melanoma was 88.7%; with UACC-62 melanoma it was 97.7%; in the assay with LOX IMVI melanoma it was 93.7%; in the assay on SK-MEL-28 melanoma, 93.1%.

For the compound `CC(C)(C)c1cc(-c2nc3ccc(N4CCN(CCO)CC4)cc3[nH]2)cc(C(C)(C)C)c1O`, the growth in the assay with HCT-15 colon was -14.4% (active); in the assay on HT29 colon it was 4.47% (active); in the assay with SNB-75 CNS, 67.2%; with SNB-19 CNS it was 74%; in the assay with U251 CNS, 16%; in the assay on PC-3 prostate it was 58.3%. The growth in the assay on SK-MEL-5 melanoma was 74%; in the assay on UACC-62 melanoma, 26.7%; with LOX IMVI melanoma, -35.5% (active); with SK-MEL-28 melanoma, 61.2%.

As to `CCN1C(=O)N(CC)C2C1NN=c1s/c(=C\c3ccccn3)c(=O)n12` (stereo not given), the growth in the assay on HCT-15 colon is 33.5%; in the assay on HT29 colon it was 6.69% (active); in the assay on SNB-75 CNS it was -24.4% (active); with SNB-19 CNS, 34.1%; with U251 CNS, 28.3%; in the assay on PC-3 prostate, 24.4%. The growth with SK-MEL-5 melanoma was 5.18% (active); in the assay on UACC-62 melanoma, 39.8%; in the assay on LOX IMVI melanoma, 42.6%; in the assay on SK-MEL-28 melanoma, 57.3%.

On to `CCCCC(N)(C(=O)O)C1CCCC1` (stereo not given), for which the growth in the assay with HCT-15 colon was 96.2%; with HT29 colon, 100%; with SNB-75 CNS, 93.5%; in the assay on SNB-19 CNS it was 99.9%; with U251 CNS it was 91%; in the assay with PC-3 prostate, 92.2%. The growth in the assay on SK-MEL-5 melanoma is 105%; with UACC-62 melanoma, 97.4%; in the assay with LOX IMVI melanoma, 99.4%; in the assay with SK-MEL-28 melanoma it was 94.8%.

`Clc1nc(Cl)c2ncn(C/C=C/Cn3cnc4c(Cl)nc(Cl)nc43)c2n1`: the growth with HCT-15 colon was 50.1%; in the assay on HT29 colon, 48%; in the assay with SNB-75 CNS, 65%; in the assay on SNB-19 CNS, 74.5%; in the assay on U251 CNS it was 57.4%; in the assay on PC-3 prostate, 66.6%. Moreover, the growth with SK-MEL-5 melanoma was 68.7%; in the assay on UACC-62 melanoma it was 79.1%; in the assay on LOX IMVI melanoma, 38.8%; in the assay with SK-MEL-28 melanoma, 98.8%.
